Source: PubChem BioAssay
CYP2C9 act – increases human cytochrome P450 2C9 activity. P11712. recombinant CYP2C9, luciferin-H conversion, luminescence; hits give high values; factor 1 = untreated enzyme, 0 = blocked. activation factor at 5 µM. actives 1.4% (n = 96,000);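 active = activation factor of 2 or more for CYP2C9 at a 5 µM dose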
CYP2C19 inhib – inhibitors of human CYP2C19. P33261. CYP2C19 Supersomes, luciferin-H EGE luminescence, 30 min. inhibition, % at 5 µM. actives 21% (n = 96,000). AID 778;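 active = CYP2C19 inhibition above a set limit at 5 µM in the primary screen, cut at about 50% in these data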
Cav3 T inh – inhibitors of human Cav3.2 T-type calcium channel; B-score at 10 µM; Cav3.2-expressing cells, Fluo-4 calcium fluorescence FDSS; hits give low values; actives 4% (n = 100,000); O95180;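 active = single-dose well whose peak fluorescence ratio is a statistical outlier from its plate by either plate-standardised score or position-corrected B-score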
Target sequence (O95180 whole entry, looked up): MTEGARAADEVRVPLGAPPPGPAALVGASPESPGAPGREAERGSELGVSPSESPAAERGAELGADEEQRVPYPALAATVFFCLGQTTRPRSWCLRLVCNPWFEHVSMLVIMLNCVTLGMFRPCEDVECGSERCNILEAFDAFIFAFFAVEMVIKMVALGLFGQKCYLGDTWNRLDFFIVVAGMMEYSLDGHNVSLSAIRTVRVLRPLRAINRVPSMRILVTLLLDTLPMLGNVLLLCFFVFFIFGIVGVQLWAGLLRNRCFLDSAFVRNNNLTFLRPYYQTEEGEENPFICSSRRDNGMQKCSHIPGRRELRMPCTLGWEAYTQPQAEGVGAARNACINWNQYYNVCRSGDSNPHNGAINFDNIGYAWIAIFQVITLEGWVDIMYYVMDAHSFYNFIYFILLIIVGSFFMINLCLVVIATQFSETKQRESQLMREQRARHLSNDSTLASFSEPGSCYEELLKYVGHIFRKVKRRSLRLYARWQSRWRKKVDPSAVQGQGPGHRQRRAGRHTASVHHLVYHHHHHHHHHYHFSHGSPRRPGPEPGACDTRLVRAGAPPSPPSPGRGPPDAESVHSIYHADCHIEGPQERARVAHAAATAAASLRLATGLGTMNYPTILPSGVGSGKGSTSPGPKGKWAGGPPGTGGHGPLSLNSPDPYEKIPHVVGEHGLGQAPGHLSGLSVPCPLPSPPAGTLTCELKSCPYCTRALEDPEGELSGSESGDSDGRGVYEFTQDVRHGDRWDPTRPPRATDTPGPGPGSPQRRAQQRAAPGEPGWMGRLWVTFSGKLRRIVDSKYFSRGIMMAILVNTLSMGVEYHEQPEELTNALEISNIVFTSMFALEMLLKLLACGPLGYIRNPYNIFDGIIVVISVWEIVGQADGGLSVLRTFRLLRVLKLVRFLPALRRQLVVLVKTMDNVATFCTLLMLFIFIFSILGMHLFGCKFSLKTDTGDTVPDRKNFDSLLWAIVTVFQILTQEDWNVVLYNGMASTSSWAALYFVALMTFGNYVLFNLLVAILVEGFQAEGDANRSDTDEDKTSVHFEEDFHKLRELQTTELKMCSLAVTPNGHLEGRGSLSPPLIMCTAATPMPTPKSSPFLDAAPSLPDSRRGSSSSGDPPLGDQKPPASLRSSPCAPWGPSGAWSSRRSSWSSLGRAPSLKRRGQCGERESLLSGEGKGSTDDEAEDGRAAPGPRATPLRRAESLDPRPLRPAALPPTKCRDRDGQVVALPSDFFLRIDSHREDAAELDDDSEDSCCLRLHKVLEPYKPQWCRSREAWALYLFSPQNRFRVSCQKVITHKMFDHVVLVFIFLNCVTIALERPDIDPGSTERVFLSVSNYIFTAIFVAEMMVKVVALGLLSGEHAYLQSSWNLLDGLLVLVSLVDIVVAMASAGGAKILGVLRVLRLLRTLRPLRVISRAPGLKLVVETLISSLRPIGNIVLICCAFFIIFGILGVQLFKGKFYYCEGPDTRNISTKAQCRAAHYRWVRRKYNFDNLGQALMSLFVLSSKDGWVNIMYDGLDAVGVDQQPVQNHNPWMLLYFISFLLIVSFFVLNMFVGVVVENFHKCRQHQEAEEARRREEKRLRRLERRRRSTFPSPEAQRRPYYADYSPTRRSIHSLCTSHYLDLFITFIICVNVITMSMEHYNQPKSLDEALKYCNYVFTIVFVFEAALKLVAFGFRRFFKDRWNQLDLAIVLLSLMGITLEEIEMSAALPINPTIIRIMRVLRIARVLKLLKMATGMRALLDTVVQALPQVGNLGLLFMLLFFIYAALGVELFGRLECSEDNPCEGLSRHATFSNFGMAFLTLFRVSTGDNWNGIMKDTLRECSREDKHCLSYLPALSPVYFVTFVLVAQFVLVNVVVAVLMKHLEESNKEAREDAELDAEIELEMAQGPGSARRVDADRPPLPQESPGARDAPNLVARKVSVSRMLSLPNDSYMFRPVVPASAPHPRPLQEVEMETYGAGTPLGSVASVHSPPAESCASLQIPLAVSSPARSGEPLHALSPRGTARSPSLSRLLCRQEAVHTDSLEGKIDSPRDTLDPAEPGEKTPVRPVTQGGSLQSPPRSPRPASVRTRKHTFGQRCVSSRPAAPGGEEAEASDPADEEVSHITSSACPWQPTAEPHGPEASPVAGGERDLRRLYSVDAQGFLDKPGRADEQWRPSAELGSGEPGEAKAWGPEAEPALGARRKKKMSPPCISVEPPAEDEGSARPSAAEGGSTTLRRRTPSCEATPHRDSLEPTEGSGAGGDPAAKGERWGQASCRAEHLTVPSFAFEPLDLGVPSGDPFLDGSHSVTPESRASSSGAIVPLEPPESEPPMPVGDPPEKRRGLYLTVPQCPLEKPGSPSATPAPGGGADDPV
CYP2C19 act – activators of human cytochrome P450 2C19; 96,000 tested, under 10 active; recombinant CYP2C19, luciferin-H EGE luminescence; hits give high values; 0 = fully inhibited enzyme, 1 = untreated enzyme; P33261; activation factor at 5 µM;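 active = activation factor of at least 2 at 5 µM in the primary screen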
CYP2C9 inh – inhibitors of human CYP2C9. P11712. CYP2C9 Supersomes, luciferin-H conversion, luminescence. inhibition, % at 5 µM. actives 20% (n = 96,000). AID 777;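 active = blocking of liver enzyme CYP2C9 beyond about 50% at 5 µM, limit read from the data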
Hits are given with their value; i = inactive; nt = not tested or not shown. Compounds with a hit are over-represented: about 27% of the library has one in this group of screens.

SMILES	CYP2C9 act	CYP2C19 inhib	Cav3 T inh	CYP2C19 act	CYP2C9 inh
CCOC(=O)N1CCN(S(=O)(=O)c2ccc(OCC)cc2)CC1	i	76	i	i	i
C=CCN(CC=C)C(=S)NC(=O)c1ccc(OC)c(Br)c1	i	74.2	i	i	i
CCc1c(C)nc2ncnn2c1N1CCC(C(=O)Nc2ccc(C)cc2)CC1	i	i	i	i	59
CCCC[C@@H]1CNC(=O)C(=O)N1CCc1cccc2ccccc12	nt	nt	i	nt	nt
CC(C)Cc1cc(C(=O)NCc2cccnc2)no1	i	i	i	i	i
Cn1c(Sc2nc3ccccc3n2C)nc2ccccc21	i	94.8	i	i	53.0
CCCCC(CC)C(=O)Nc1ccccc1C#N (stereo unspecified)	i	53	i	i	i
Cc1nnc(SCc2nnc(-c3ccccc3Br)o2)n1-c1ccccc1	2	81.7	i	i	i
CCc1ccc(NC(=O)Cn2c(=O)oc3cc(S(=O)(=O)N4CCOCC4)ccc32)cc1	i	i	i	i	i
O=C(CCCc1ccccc1)Nc1cccc2c1CCCC2	2.6	i	i	i	i
COc1ccc(N(CC(=O)Nc2ccc3c(c2)OCO3)S(=O)(=O)c2c(C)nn(C)c2C)cc1	i	i	i	i	79
O=C1c2ccccc2C(=O)N1CSc1nnnn1-c1ccccc1	2.1	83	i	i	i
O=C(CN1CCN(Cc2ccc3c(c2)OCO3)CC1)N1CCc2[nH]c3ccccc3c2C1	i	i	i	i	i
CN(C)c1ccc(C(=O)OCC(=O)Nc2ccc(S(N)(=O)=O)cc2)cc1	i	i	i	i	i
CCOC(=O)C1CCN(C(c2cccc(OC)c2)c2sc3nc(C)nn3c2O)CC1 (stereo unspecified)	i	87	i	i	i
CCn1cc(C2=NOC(C(=O)Nc3cc(OC)c(Cl)cc3OC)C2)c(C)n1 (stereo unspecified)	i	i	i	i	i
Cc1cc(NS(=O)(=O)N(C)C)ccc1C(C)C	i	90	i	i	77
COc1ccc(-c2nc(N)ncc2Oc2ccccc2Br)c(O)c1	i	i	nt	i	i
CCOc1ccc(OCCCC(=O)O)cc1	i	i	i	i	i
CC(C)OC(=O)C(NC(=O)c1ccccc1)=C1CCCCC1	i	i	i	i	i
Cc1ccc(Nc2nnc(SCC(=O)Nc3ccc(S(=O)(=O)N4CCOCC4)cc3)s2)cc1	i	i	i	i	74
COC(=O)[C@H](CCSC)NC(=O)Nc1cc(C)ccc1C	i	i	i	i	i
COc1cc(S(=O)(=O)NC2CCCCC2)ccc1F	2.1	85.0	i	i	i
O=C(CC1CC2CCC1C2)NCc1cccs1 (stereo unspecified)	i	66.4	i	i	i
Cn1nnnc1SCC(=O)NCc1cccs1	nt	nt	i	nt	nt
SMILES	CYP2C9 act	CYP2C19 inhib	Cav3 T inh	CYP2C19 act	CYP2C9 inh
Cc1nc2ncnn2c(N2CCN(C(=O)Cc3cccs3)CC2)c1C	i	i	i	i	i
O=C1CC(NCCC2=CCCCC2)C(=O)N1c1cccc(Cl)c1Cl (stereo unspecified)	i	i	-3.4	i	i
O=C1c2ccccc2C(=O)N1Cc1nc2ccccc2c(=O)n1Cc1ccco1	i	i	i	i	i
N#CC1=C(N)Oc2ccccc2C12C(=O)Nc1n[nH]c(-c3ccccc3)c12 (stereo unspecified)	i	i	i	i	54
CC(C)C[C@H](N)c1nnc(S(=O)(=O)Cc2ccc(F)cc2)o1	i	i	i	i	i
Cc1ccc(C(=O)NCCSC(C)(C)C)cc1	i	68	i	i	i
CCOC(=O)N1CCN(S(=O)(=O)c2ccc3c(c2)oc(=O)n3C)CC1	i	58	i	i	i
CCn1c(SCC(=O)NCc2ccco2)nnc1-c1c[nH]c2ccccc12	i	i	i	i	i
Cc1ccc(C(=O)CNc2nc3c(c(=O)[nH]c(=O)n3C)n2Cc2ccccc2)cc1	i	88.4	i	i	79.0
CC(C)(C)c1ccc(S(=O)(=O)NCC(=O)N2CCN(C(=O)c3ccco3)CC2)cc1	i	i	i	i	i
CC(C)C(=O)Nc1ccnc(-c2cccnc2)n1	i	76	i	i	i
O=C1c2ccccc2C(Nc2ccc(S(=O)(=O)N3CCCCC3)cc2)N1Cc1ccco1 (stereo unspecified)	i	i	i	i	90
COc1ccc(C(=O)n2nc(-c3ccccc3)nc2N)cc1OC	i	i	i	i	i
O=C(CCCCO)CCCCCCCC[C@H]1N[C@H](CO)[C@H](O)[C@@H]1O[C@@H]1O[C@H](CO)[C@@H](O)[C@H](O)[C@H]1O	nt	nt	i	nt	nt
CCOC(=O)N1CCN(S(=O)(=O)c2ccc(OC)c(Cl)c2)CC1	i	98	i	i	i
CCOC(=O)Cn1c(CN2CCN(c3cccc(Cl)c3)CC2)nc2c1c(=O)[nH]c(=O)n2C	nt	nt	i	nt	nt
O=C(Nc1cccc(C(F)(F)F)c1)c1n[nH]c(Cn2cncn2)n1	i	i	i	i	51.4
O=C(O)C[C@H]1c2ccccc2S(=O)(=O)N1c1ccccc1	nt	nt	i	nt	nt
O=C(NCc1ccccc1)C1CCCN1S(=O)(=O)c1cccc2cccnc12 (stereo unspecified)	i	i	i	i	i
CCOC(=O)C1=C(CC)Nc2ccccc2N=C1NC(=O)Nc1ccccc1OC	i	i	i	i	i
CCc1c(C)nc2ncnn2c1N1CCCC(C(=O)NCCc2ccc(OC)cc2)C1 (stereo unspecified)	i	i	i	i	i
C=CCOC(=O)C1=C(C)NC(C)=C(C(=O)OCC=C)C1c1ccc(O)cc1	i	100	i	i	100
COc1ccc(-c2nnc(SCc3nnc(-c4ccccc4)o3)n2-c2ccccc2)cc1	i	i	i	i	i
CCOC(=O)c1ccc(NC(=O)CCNS(=O)(=O)c2ccc3c(c2)oc(=O)n3C)cc1	i	i	i	i	i
O=C(O)c1ccc(CSc2nnc(SCc3ccccc3)s2)cc1	i	i	-6.6	i	i
SMILES	CYP2C9 act	CYP2C19 inhib	Cav3 T inh	CYP2C19 act	CYP2C9 inh
C=CCn1c(SCCOc2ccc(OC)cc2)nnc1C(C)NC(=O)Cc1ccc(OC)cc1 (stereo unspecified)	i	76.7	i	i	67.8
COc1cccc(NS(=O)(=O)c2cn(C)c(=O)n(C)c2=O)c1	i	i	i	i	i
O=C(COc1ccc(N2CC(C(=O)O)CC2=O)cc1)Nc1cccc(C(F)(F)F)c1 (stereo unspecified)	i	i	i	i	i
COCCCNC(=O)CN1C(=O)CSc2ncccc21	i	i	i	i	i
Cn1nc(-c2ccccc2)c(C#N)c1Sc1cccc(Cl)c1	i	i	i	i	i
COc1cccc(OCc2nc3ccccc3c(=O)n2N)c1	i	i	i	i	i
CCOC(=O)CCN(Cc1sccc1C)S(=O)(=O)c1ccc(F)cc1	i	85	i	i	66
Cc1ccc(N2CCN(C(=O)N3CCCC3)CC2)cc1C	i	81	i	i	53
COCCCNS(=O)(=O)c1ccc2c(c1)OCCO2	i	78.4	nt	i	i
CCOC(=O)Cc1csc2nc3sc(C)c(C)c3c(=O)n12	i	55.5	i	i	i
